Hits are enriched below; roughly 1.3% of the tested compounds scored in any of these assays.
RE007 growth inh: less growth of the S. pombe RE007 Vpr strain; 360,000 compounds, 0.21% hits; S. pombe RE007 Vpr strain, BacTiter-Glo ATP luminescence, 24 h; Potency, µM (titrated, usually from 92.2 µM), for inactives: at the top dose activity change, negative = less growth, actives largely listed as inhibitors; active means well fitted falling curve with a large enough effect; inconclusive means small, poorly fitted or top-dose-only effect; inactive means no such curve, though single readings can be large or run the other way; further: nearly all actives have a fitted effect of over 50% in size
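Fission yeast RE007 carrying one integrated HIV-1 vpr copy, seeded at OD 0.01 in PMG+AL medium with 23 nL pinned compound. Grown 24 h at 30 degrees; viability read by BacTiter-Glo luminescence after 5 min.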
AMA1 RON2 block: disrupts binding of P. falciparum AMA1 to RON2; AlphaScreen AMA1-biotinylated RON2 peptide binding; Potency, µM (titrated, usually from 58.2 µM), for inactives: top-dose activity change, negative = inhibition, hits mostly inhibitors; 360,000 compounds, 0.2% hits; AID 720542;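 further: 0% = vehicle wells and -100% = peptide control; nearly all actives have a fitted effect of over 45% in size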
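AMA1 (3D7) with his tag at 25 nM final met compounds first, then biotinylated RON2 peptide at 25 nM; detection used donor plus acceptor beads, 10 µg/mL apiece, read by AlphaScreen after 30 min at room temperature.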
Vaccinia mCherry: vaccinia inhibition (mCherry reporter); Vaccinia virus mCherry reporter infection, fluorescence; Potency, µM (doses to about 36.5 µM), inactives show top-dose activity change, negative = inhibition, usual class: inhibitors; 310,000 compounds, 0.63% hits; AID 720579; calls by dose curve; tested in A549 cells; further: nearly all actives have a fitted effect of over 35% in size
Vaccinia Venus: vaccinia inhibition (Venus reporter); Vaccinia virus Venus reporter expression, fluorescence; Potency, µM (doses to about 36.5 µM), for inactives: top-dose activity change, negative = inhibition, hits mostly inhibitors; 330,000 compounds, 0.46% hits; AID 720580; calls by dose curve; tested in A549 cells; further: nearly all actives have a fitted effect of over 30% in size
Tb PYK inh: inhibitors of Trypanosoma brucei pyruvate kinase | Q57TT1 | 410,000 compounds, 0.12% hits | AID 624173 | TbPYK enzyme, Kinase-Glo Plus ATP luminescence, 45 min | Potency, µM (top dose mostly 76.8 µM), inactives show top-dose activity, negative = inhibition, actives largely listed as inhibitors; further: nearly all actives have a fitted effect of over 50% in size
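Activity of T. brucei pyruvate kinase was followed by Kinase-Glo Plus luminescence after the enzyme reacted 45 min at room temperature with 130 uM ADP (final) and substrate. Test compounds were added before ADP at multiple concentrations.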
LmPK inh: LmPK (Leishmania mexicana) enzyme inhibition; 290,000 compounds, 0.37% hits; Q27686; AID 1721; purified LmPK, Kinase-Glo ATP luminescence, 1 h; Potency, µM (top dose mostly 57.5 µM), inactives show top-dose activity change, negative = inhibition, actives largely listed as inhibitors
Target sequence (Q27686 whole entry, looked up): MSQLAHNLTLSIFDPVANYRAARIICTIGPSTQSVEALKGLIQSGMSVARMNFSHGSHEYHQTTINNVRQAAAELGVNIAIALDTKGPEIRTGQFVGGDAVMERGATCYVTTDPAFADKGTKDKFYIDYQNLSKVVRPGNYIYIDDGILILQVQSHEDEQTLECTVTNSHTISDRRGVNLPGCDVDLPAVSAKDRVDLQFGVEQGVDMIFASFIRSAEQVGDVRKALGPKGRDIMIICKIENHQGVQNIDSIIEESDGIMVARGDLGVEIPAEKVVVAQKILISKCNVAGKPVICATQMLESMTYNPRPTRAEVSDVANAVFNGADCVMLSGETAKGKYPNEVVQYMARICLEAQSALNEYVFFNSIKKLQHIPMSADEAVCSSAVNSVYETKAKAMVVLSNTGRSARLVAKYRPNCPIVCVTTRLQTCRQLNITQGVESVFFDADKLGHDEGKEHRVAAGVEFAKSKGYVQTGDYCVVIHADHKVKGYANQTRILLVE
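0.1 nM LmPK, 0.5 mM PEP, 0.1 mM ADP; 50 mM imidazole pH 7.2, 7 mM MgCl2, 50 mM KCl; 1 h RT. Kinase-Glo luminescence readout, normalized to no-enzyme (full inhibition) and uninhibited wells.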
* = called active by the depositor; [ ] = another dose, or the depositor's remark. Unless noted, the call rests on the fitted dose curve; in most records, active means well fitted curve in the direction sought with a large enough effect; inconclusive means small, poorly fitted or top-dose-only effect, or another doubt; inactive means no such curve, though single readings can be large; an effect the other way counts as inactive or inconclusive. Unless noted, on the % scale 0 is the no-effect control and ±100 the full control effect; potency means the concentration at half of the fitted maximal effect.

For COc1cc(OC)cc(-c2nnc(NC(=O)CCS(=O)(=O)c3ccccc3)o2)c1 the results were RE007 growth inh 6.1%, AMA1 RON2 block 62.5%, Vaccinia mCherry 6.31µM*, Vaccinia Venus inconclusive and Tb PYK inh 0.0%.
For Cc1cccc(NC(=O)/C=C/c2ccc([N+](=O)[O-])s2)c1 the results were RE007 growth inh inconclusive, AMA1 RON2 block -13.7%, Vaccinia mCherry -21.7%, Vaccinia Venus -2.9%, Tb PYK inh -10.6% and LmPK inh -10.5%.
Screening COc1ccc(C(=O)N2CCC3(CC2)c2ccccc2[C@@H](NC(=O)c2ccccn2)[C@@H]3OC)c(O)c1 returned Vaccinia mCherry -19.4% and Vaccinia Venus -2.2%.
`COc1ccc(CN2CCCC(n3cc(C(=O)N4CCCCC4)nn3)C2)c(OC)c1C` (centres undefined) gave Vaccinia mCherry -7.4% and Vaccinia Venus 7.1%.
COc1ccc(OC)c(-n2c(-c3cccc(S(=O)(=O)N(C)C)c3)n[nH]c2=S)c1 was read as RE007 growth inh 6.6%, AMA1 RON2 block 5.4%, Vaccinia mCherry inactive, Vaccinia Venus -14.7%, Tb PYK inh -29.4% and LmPK inh inconclusive.
`COc1ccccc1Nc1nn2c(=O)c3ccc(C(=O)NCCC4=CCCCC4)cc3nc2s1` gave Vaccinia mCherry 8.91µM*, Vaccinia Venus 7.94µM* and Tb PYK inh -2.1%.
Screening OC(c1ccc2c(c1)CN(Cc1c[nH]c3ccccc13)CCO2)c1ccccn1 (centres undefined) returned Vaccinia mCherry -6.4% and Vaccinia Venus -4.0%.
For COc1cc2nc(N3CCCN(C)CC3)nc(NC3CCCCC3)c2cc1OC the results were Vaccinia mCherry -19.2% and Vaccinia Venus inconclusive.
For O=C1C(=Cc2ccccc2Cl)CCc2ccccc21 the results were RE007 growth inh 0.8%[18.4 µM], AMA1 RON2 block 43.3%, Vaccinia mCherry -4.4%, Vaccinia Venus -4.3% and Tb PYK inh 31.6µM*.
For O=C(O)c1ccccc1NS(=O)(=O)c1cccc(C(F)(F)F)c1 the results were RE007 growth inh 3.3%, AMA1 RON2 block 5.5%, Tb PYK inh -0.6% and LmPK inh 4.7%.
CC(C)(O)C1Cc2cc(/C=C/C(=O)O)c(O)cc2O1 (centres undefined) was read as RE007 growth inh inconclusive, AMA1 RON2 block -3.1%, Vaccinia mCherry inactive, Vaccinia Venus -5.3%, Tb PYK inh inconclusive and LmPK inh 28.2µM*.
`Cc1ccc(C)c(CN2CCC3(CCC(CNC(=O)c4ccnn4C)O3)CC2)c1` (centres undefined) gave Vaccinia mCherry -18.4% and Vaccinia Venus -17.2%.
CC(C)(C)c1nnc(N/N=C/c2cc(Br)ccc2O)n(N)c1=O was read as RE007 growth inh inconclusive, AMA1 RON2 block -12.5%, Vaccinia mCherry 2.51µM*, Vaccinia Venus inconclusive, Tb PYK inh -1.5% and LmPK inh 2.2%.
NC(=S)N/N=C/C=C/c1ccccc1 was read as RE007 growth inh 12.9%, AMA1 RON2 block 23.3%[2.32 µM], Vaccinia mCherry 1µM*, Vaccinia Venus 0.794µM*, Tb PYK inh -3.6% and LmPK inh -0.1%.
CC(=O)Nc1ccc(N=c2cc([N+](=O)[O-])cc(Cl)n2O)cc1 was read as RE007 growth inh 6.3%, AMA1 RON2 block 94.5%, Vaccinia mCherry 8.91µM*, Vaccinia Venus inconclusive, Tb PYK inh -6.2% and LmPK inh -8.4%.
For CCN1CCc2c(sc(NC(=O)c3ccc(S(=O)(=O)N(CC)c4ccccc4)cc3)c2C(N)=O)C1 the results were RE007 growth inh 6.3%, AMA1 RON2 block -10.6%, Vaccinia mCherry inconclusive, Vaccinia Venus 11.2µM*, Tb PYK inh 0.1% and LmPK inh 0.8%.
Screening COC(=O)Nc1ccc(-c2nc(N3CCOCC3)c3cnn(C4CCN(C(=O)OC)CC4)c3n2)cc1 returned Tb PYK inh -0.7%.
For C=CCn1c(SCC(=O)c2ccc(CNC(C)=O)o2)nc2ccccc2c1=O the results were RE007 growth inh -1.6%, AMA1 RON2 block -1.2%, Vaccinia Venus 1.26µM*, Tb PYK inh 0.5% and LmPK inh 1.7%.
For COC1=C(Nc2ccc(OC)cc2)C(=O)c2ccccc2C1=O the results were RE007 growth inh inconclusive, AMA1 RON2 block 12.6µM*, Vaccinia mCherry inconclusive, Vaccinia Venus inconclusive, Tb PYK inh -9.0% and LmPK inh -17.2%.
O/N=C/c1cc(Br)ccc1OCc1ccccc1F was read as RE007 growth inh 39.8µM*, AMA1 RON2 block -2.8%, Vaccinia mCherry inconclusive, Vaccinia Venus inconclusive and Tb PYK inh 0.0%.
For CCOc1ccc(NCc2nnc(SCc3ccc(Cl)cc3)n2-c2ccccc2)cc1 the results were AMA1 RON2 block 31.6µM*, Vaccinia mCherry -19.3%, Vaccinia Venus inconclusive, Tb PYK inh -11.3% and LmPK inh 0.7%.
O=C(/C=C/Nc1ccc(F)cc1F)c1ccco1 was read as RE007 growth inh -1.5%, AMA1 RON2 block -4.1%, Vaccinia mCherry -23.8%, Vaccinia Venus -20.9%, Tb PYK inh inconclusive and LmPK inh 10µM*.
For CCOC(=O)N1CCN(C(=O)CSc2nnc(-c3ccc(C(C)(C)C)cc3)o2)CC1 the results were RE007 growth inh 3.0%, AMA1 RON2 block 8.9%, Vaccinia mCherry 5.62µM*, Vaccinia Venus inconclusive, Tb PYK inh -3.3% and LmPK inh 3.2%.
Screening CC(=O)Nc1ccccc1-c1nc(CNC(=O)c2ccc(-n3cccn3)cc2)c(C)o1 returned Vaccinia mCherry -12.8% and Vaccinia Venus 0.9%.
Cc1ccc(S(=O)(=O)N2CCN(c3nc(Nc4ccccc4O)nc4ccccc34)CC2)cc1 was read as Vaccinia mCherry inactive and Vaccinia Venus -10.3%.
Screening CC(=O)Oc1ccc(-c2ccc(C(=O)Nc3cccc(S(=O)(=O)N4CCOCC4)c3)cc2)cc1 returned RE007 growth inh -6.6%, AMA1 RON2 block -2.7%, Vaccinia mCherry 15.8µM*, Vaccinia Venus inconclusive, Tb PYK inh 6.8% and LmPK inh 1.9%.
Cc1nc(C)n(CC(=O)NCC2Cc3cc(-c4ccsc4)cc(Cl)c3O2)n1 (centres undefined) was read as Vaccinia mCherry -7.4% and Vaccinia Venus -4.8%.
CCn1c(C)nc2cc(C(=O)N/N=C/c3cccc(O)c3O)ccc21 was read as RE007 growth inh -13.0%, AMA1 RON2 block 2.7%, Vaccinia mCherry 12.6µM*, Vaccinia Venus inconclusive, Tb PYK inh 6.0% and LmPK inh -0.7%.
